proKLK7 act = activators of human kallikrein-7 zymogen | P49862 | purified proKLK7, EDANS-DABCYL substrate fluorescence; 100% is mature enzyme control, 0% vehicle | activation, % at 7 µM | hit rate 0.9% among 370,000;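 active = activation above the mean of all tested compounds plus 3 SD, computed per campaign excluding outliers beyond control limits, cut at about 13% in these data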
PLCb3 inh = PLC-beta3 (human) inhibition, primary screen; Q01970; Purified PLC-beta3, fluorogenic substrate, fluorescence; inhibition, % at 12.2 µM; hit rate 0.18% among 370,000; AID 720704;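 note: 0% = median of compound wells on plate and 100% = full blocker control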
ADAM10 inh = inhibits human ADAM10. O14672. recombinant ADAM10, EDANS/DABCYL FRET peptide cleavage, 3 h. inhibition, % at 7 µM. hit rate 0.62% among 370,000. AID 720582;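 active = inhibition above a per-campaign cutoff equal to the mean of compounds falling between control-based bounds plus 3 SD, cut at about 20% in these data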;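 note: 0% = DMSO wells while the 100% control is not disclosed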
Target sequence (O14672 214-748 limits assumed): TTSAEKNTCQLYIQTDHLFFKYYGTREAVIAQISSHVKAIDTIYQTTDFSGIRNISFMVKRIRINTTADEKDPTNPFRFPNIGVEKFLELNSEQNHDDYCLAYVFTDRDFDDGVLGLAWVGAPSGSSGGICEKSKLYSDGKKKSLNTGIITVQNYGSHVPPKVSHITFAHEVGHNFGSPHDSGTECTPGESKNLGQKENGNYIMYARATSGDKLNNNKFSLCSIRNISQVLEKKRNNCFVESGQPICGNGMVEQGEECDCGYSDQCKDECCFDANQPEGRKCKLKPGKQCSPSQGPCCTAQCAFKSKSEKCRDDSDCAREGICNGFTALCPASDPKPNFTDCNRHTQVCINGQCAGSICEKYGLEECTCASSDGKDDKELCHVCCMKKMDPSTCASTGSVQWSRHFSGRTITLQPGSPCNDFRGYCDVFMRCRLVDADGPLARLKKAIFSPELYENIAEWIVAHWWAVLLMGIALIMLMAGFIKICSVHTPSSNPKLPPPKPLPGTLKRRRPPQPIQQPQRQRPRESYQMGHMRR
ADAM17 inh = ADAM17 inhibition, QFRET primary screen. P78536. recombinant ADAM17, EDANS/DABCYL FRET peptide cleavage. inhibition, % at 6.95 µM. hit rate 0.83% among 370,000. AID 720648;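 active = inhibition above the mean of compounds lying between control limits plus 3 SD, set per campaign, cut at about 8.5% in these data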;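 note: 0% = DMSO-only wells as the low control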
PLCg1 inh = blocks human PLC-gamma1 enzyme activity; P19174; hit rate 0.84% among 370,000; purified PLC-gamma1, fluorogenic substrate, fluorescence; inhibition, % at 12.2 µM; in the data active = inhibition above about 9.5%
sPLA2-III inh = Blocks human group III sPLA2 activity; Q9NZ20; inhibition, % at 12.2 µM; hit rate 0.56% among 370,000; QFRET BODIPY PC-A2 liposome hydrolysis, fluorescence;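 active = inhibition above mean plus 3 SD of compounds lying within the high and low control bounds, cut at about 19% in these data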;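 note: 0% = median of test compound wells and 100% = no enzyme DMSO wells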
PLCgamma1 ctr = PLC-gamma1 inhibition, counter-screen for PLC-beta3 hits; inhibition, % at 12.3 µM; hit rate 3.1% among 3,300; shares compounds with PLCg1 inh; purified PLC-gamma1, fluorogenic substrate, fluorescence; in the data active = inhibition above about 9.5%
PLCb3 confirm = human PLC-beta3 inhibition, confirmation; shares compounds with PLCg1 inh; purified PLC-beta3, fluorogenic substrate fluorescence; inhibition, % at 12.3 µM; hit rate 1% among 3,300; AID 743261
Starred values were filed as active, the others as inactive. Compounds with a hit are over-represented: about 3.4% of the library has one in this group of screens. Cut-off read from the data, not from the text of the source, unless noted: active = inhibition above about 11%; inactive = the rest.

For O=Cc1cscc1[B-](F)(F)F the results were proKLK7 act 0.2, PLCb3 inh 1.4, ADAM10 inh -1.4, ADAM17 inh -1.4, PLCg1 inh -0.5 and sPLA2-III inh 8.6.
Screening CN(C)C(=O)Cn1c(SCC(=O)N2CCCc3ccccc32)nc2ccccc21 returned proKLK7 act -0.5, PLCb3 inh -0.1, ADAM10 inh -8.5, ADAM17 inh -1.8, PLCg1 inh 10.1*, sPLA2-III inh 8.8, PLCgamma1 ctr 2.2 and PLCb3 confirm -28.3.
`C[C@@H]1CN([C@H](C)CO)C(=O)CCCn2nncc2CO[C@@H]1CN(C)S(C)(=O)=O` gave proKLK7 act -0.6, PLCb3 inh 0.2, ADAM10 inh -5.8, ADAM17 inh -3.8, PLCg1 inh -1.1 and sPLA2-III inh 10.7.
`COC(=O)[C@]12CCCCC=C1N(Cc1ccc(OC)cc1)C(=O)[C@@H]2CC(=O)N1CCN(C(=O)C2CC2)CC1` gave proKLK7 act -0.4, PLCb3 inh 8.8, ADAM10 inh 6.9, ADAM17 inh 4.1, PLCg1 inh 11.6*, sPLA2-III inh 11.9, PLCgamma1 ctr -3.6 and PLCb3 confirm -0.7.
`CCCCOCC1CN(CCCC)S(=O)(=O)c2c(cccc2N(C)S(=O)(=O)c2ccc(C)cc2)O1` (centres undefined) gave proKLK7 act 1.1, PLCb3 inh 3.4, ADAM10 inh 5.9, ADAM17 inh 5.6, PLCg1 inh 2.9 and sPLA2-III inh -1.9.
Screening CC1CCCN(C(=O)Nc2ccc([N+](=O)[O-])cc2)C1 (centres undefined) returned proKLK7 act 0.5, PLCb3 inh 4.7, ADAM10 inh 5.7, ADAM17 inh 3.0, PLCg1 inh 2.3 and sPLA2-III inh 1.9.
`Cc1cccn2c(=O)c3cc(C#N)c(=NC(=O)c4cccs4)n(CCCOC(C)C)c3nc12` gave proKLK7 act 6.8, PLCb3 inh -159.9, ADAM10 inh inactive, ADAM17 inh -382.1, PLCg1 inh -112.2 and sPLA2-III inh -2.2.
For c1ccc(CN2CCN(C(c3ccccc3)c3ccccc3)CC2)cc1 the results were proKLK7 act -0.4, PLCb3 inh 1.2, ADAM10 inh 4.0, ADAM17 inh 3.7, PLCg1 inh 10.7*, sPLA2-III inh 6.5, PLCgamma1 ctr -5.4 and PLCb3 confirm 2.1.
`COc1ccc(N/N=C(\C#N)C(N)=O)cc1` gave proKLK7 act 0.2, PLCb3 inh 0.3, ADAM10 inh 0.3, ADAM17 inh 0.9, PLCg1 inh -1.7 and sPLA2-III inh 4.4.
`CCn1c(CNc2ccc(F)cc2)nnc1SCC(=O)Nc1ccccc1OC` gave proKLK7 act 0.3, PLCb3 inh 5.3, ADAM10 inh 10.3, ADAM17 inh 5.7, PLCg1 inh 10.7*, sPLA2-III inh 3.6, PLCgamma1 ctr -7.3 and PLCb3 confirm -2.5.
Cc1cc(C)n(-c2nc3c(c(=O)[nH]c(=O)n3C)n2C(C)C)n1 was read as proKLK7 act 0.3, PLCb3 inh 13.7*, ADAM10 inh 3.6, ADAM17 inh 7.8, PLCg1 inh 5.1, sPLA2-III inh 9.0, PLCgamma1 ctr -6.2 and PLCb3 confirm -2.7.
CCOC(=O)C1=CN(Cc2cccc(F)c2)S(=O)(=O)N(C)C1c1ccc2ccccc2c1 (centres undefined) was read as proKLK7 act -0.2, PLCb3 inh 2.1, ADAM10 inh 2.7, ADAM17 inh 1.6, PLCg1 inh -0.8 and sPLA2-III inh -17.1.
O=C(NC1CCC1)C1CCC(=O)N(Cc2cccc(F)c2)C1 (centres undefined) was read as proKLK7 act -0.5, PLCb3 inh -1.6, ADAM10 inh -8.2, ADAM17 inh -1.3, PLCg1 inh 10.3*, sPLA2-III inh 4.3, PLCgamma1 ctr 0.6 and PLCb3 confirm 0.8.
`O=C(NCc1ccco1)c1cc(-c2cccs2)nc2ccccc12` gave proKLK7 act 2.9, PLCb3 inh inactive, ADAM10 inh inactive, ADAM17 inh -424.0, PLCg1 inh -475.6 and sPLA2-III inh -9.7.
Screening CCOC(=O)C(NC(=O)c1ccccc1F)(Nc1cc(C)on1)C(F)(F)F (centres undefined) returned proKLK7 act -0.5, PLCb3 inh 12.1*, ADAM10 inh 4.4, ADAM17 inh 5.2, PLCg1 inh 5.0, sPLA2-III inh 0.1, PLCgamma1 ctr -2.0 and PLCb3 confirm -1.8.
CCOC(=O)[C@]12CCCC=C1N(CCCOC)C(=O)[C@@H]2CC(=O)NCc1ccc(C)o1 was read as proKLK7 act -0.6, PLCb3 inh 3.4, ADAM10 inh 1.6, ADAM17 inh 5.3, PLCg1 inh 10.0*, sPLA2-III inh 2.1, PLCgamma1 ctr 6.4 and PLCb3 confirm 0.1.
Cc1cccc(Cl)c1NC(=O)NCCCN1CCOCC1 was read as proKLK7 act 0.1, PLCb3 inh 3.9, ADAM10 inh 2.7, ADAM17 inh -3.2, PLCg1 inh -1.1 and sPLA2-III inh 0.3.
CC(=O)c1cccc(S(=O)(=O)N2CCCC(c3nc4c(nnn4Cc4cccc(Cl)c4)c(=O)[nH]3)C2)c1 (centres undefined) was read as proKLK7 act 0.0, PLCb3 inh -2.7, ADAM10 inh 3.7, ADAM17 inh 5.8, PLCg1 inh 1.2 and sPLA2-III inh -36.4.
For C=CCNC(=S)N/N=C/c1ccc(OCc2ccccc2Cl)cc1 the results were proKLK7 act -0.9, PLCb3 inh -0.8, ADAM10 inh 5.8, ADAM17 inh 7.4, PLCg1 inh 10.0*, sPLA2-III inh 7.2, PLCgamma1 ctr -5.4 and PLCb3 confirm -9.1.
Screening Cc1ccc(S(=O)(=O)NC2c3cccc4cccc(c34)C2Sc2n[nH]c(N)n2)cc1 (centres undefined) returned proKLK7 act -0.3, PLCb3 inh -2.3, ADAM10 inh -1.1, ADAM17 inh 3.5, PLCg1 inh 9.9*, sPLA2-III inh -14.6, PLCgamma1 ctr -2.8 and PLCb3 confirm -2.6.
CCS(=O)(=O)N1CCC(C(=O)NCCN2CCN(Cc3ccccc3)CC2)CC1 was read as proKLK7 act -0.2, PLCb3 inh 3.1, ADAM10 inh 0.2, ADAM17 inh -0.9, PLCg1 inh 1.0 and sPLA2-III inh 0.9.
`Cc1ccc(NC(=O)COc2ccc(N(C)S(=O)(=O)c3ccc(F)cc3)cc2)cc1` gave proKLK7 act -1.0, PLCb3 inh -2.2, ADAM10 inh 3.9, ADAM17 inh 4.5, PLCg1 inh 1.6 and sPLA2-III inh -15.3.
`COc1ccc(C(=O)NCC2CCCN2S(=O)(=O)c2ccccc2)cc1OC` (centres undefined) gave proKLK7 act 0.3, PLCb3 inh -2.5, ADAM10 inh -2.1, ADAM17 inh 3.9, PLCg1 inh 9.5*, sPLA2-III inh -3.4, PLCgamma1 ctr -2.5 and PLCb3 confirm 0.5.
